Screening results deposited in PubChem by several laboratories.
Hits are enriched below; roughly 3.1% of the tested compounds scored in any of these assays.
FAS TE block: blocks the thioesterase domain of human fatty acid synthase | 360,000 compounds, 0.67% hits | P49327 | recombinant FAS-TE, OMFH fluorogenic substrate, fluorescence endpoint | inhibition, % at 15 µM;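 active = compounds whose normalised, plate-corrected inhibition of enzyme fluorescence in the single-dose primary screen is 50% or more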
Calb FLC: affects C. albicans growth with fluconazole; C. albicans CaCi-2 (fluconazole-resistant clinical isolate) + fluconazole, Alamar Blue growth, 48 h; growth inhibition, % (test concentration not listed); 300,000 compounds, 0.57% hits;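 active = growth inhibition above about 58% in most replicates, limit read from the data, passing the limit was not always enough; inconclusive = exactly half the replicates above a set limit; inactive = most replicates below a set limit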;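 also: all wells also contain fluconazole at 8 µg/ml as a sub-toxic cotreatment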
NadD block: NadD (S. aureus) enzyme inhibition | AID 602399 | purified NadD enzyme, colorimetric absorbance read-out | 360,000 compounds, 0.78% hits | inhibition, % at 20 µM; in the data active = inhibition above about 26%
ATG4B inhibitor: inhibitors of human ATG4B cysteine protease | inhibition, % at 8.33 µM | ATG4B cleavage of LC3-PLA2, NBD-HPC fluorescence, 1 h | Q9Y4P1 | AID 504462 | 340,000 compounds, 0.51% hits; in the data active = inhibition above about 40%
Target sequence (Q9Y4P1 whole entry, looked up): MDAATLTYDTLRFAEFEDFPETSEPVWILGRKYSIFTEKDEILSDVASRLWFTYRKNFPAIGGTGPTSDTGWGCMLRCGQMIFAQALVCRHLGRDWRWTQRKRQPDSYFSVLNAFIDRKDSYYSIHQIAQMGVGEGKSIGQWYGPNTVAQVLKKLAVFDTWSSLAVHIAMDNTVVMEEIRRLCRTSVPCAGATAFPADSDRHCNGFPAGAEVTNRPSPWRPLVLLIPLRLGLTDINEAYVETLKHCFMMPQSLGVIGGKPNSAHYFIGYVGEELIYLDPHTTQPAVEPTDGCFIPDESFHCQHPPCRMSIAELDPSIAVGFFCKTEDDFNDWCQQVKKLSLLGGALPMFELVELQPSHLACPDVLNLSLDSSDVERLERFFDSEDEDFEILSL
SUMO Mot1 rescue: SUMOylation pathway inhibition by Mot1-301 growth rescue; S. cerevisiae Mot1-301 growth rescue, ATP luminescence, 38.5C; percent above DMSO median, 100 means doubled; growth rescue, % at 18.8 µM; 320,000 compounds, 1% hits;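 active = every valid replicate shows activation above 250% relative to neutral control wells; inactive = the rest, any valid replicate at or below 250%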
Of the large screens only hits and unclear results are named; the others gave an inactive call.

COc1cc([N+](=O)[O-])ccc1NC(=O)CCCOc1ccccc1	none
COC(=O)CN1C(=O)[C@H]2[C@@H](/C=C/c3ccccc3)N3C(=O)CN(Cc4ccc(-c5ccccc5)cc4)C(=O)[C@@]3(C)[C@H]2C1=O	none (no result: Calb FLC)
CCCCC1S/C(=N/N=C/c2ccco2)NC1=O (configuration not stated)	Calb FLC 100
CC[C@@H]1CC=C[C@H]2[C@H]1C(=O)N(Cc1ccccc1)[C@H]2c1ccoc1	SUMO Mot1 rescue 679
Cc1nc(-n2[nH]c3c(c2=O)CCCC3)[nH]c(=O)c1Cc1ccccc1	Calb FLC 89.3
COc1cccc(OCc2nc3ccccc3c(=O)n2N)c1	Calb FLC 108
COc1cc(F)ccc1-c1cc(C(=O)Nc2cc(OC)c(OC)c(OC)c2)[nH]n1	none (no result: Calb FLC, ATG4B inhibitor, SUMO Mot1 rescue)
CCCOCc1ccc(O)c2ncccc12	Calb FLC 90
CS/C(=N\S(=O)(=O)c1cccs1)Nc1ccc(Cl)cc1	Calb FLC 85
CC(C)CC(=O)NC(c1cccs1)c1ccc2cccnc2c1O (configuration not stated)	Calb FLC 107
Oc1cccc(Nc2ncnc3c2oc2ccccc23)c1	Calb FLC 91
Cc1ccccc1NC1(C#N)C(=O)Nc2ccccc21 (configuration not stated)	SUMO Mot1 rescue 347.9
CCCCC(=O)NC(c1ccc(N(CC)CC)cc1)c1ccc2cccnc2c1O (configuration not stated)	Calb FLC 121
OC(COCC(F)(F)C(F)(F)C(F)(F)C(F)F)Cn1c2ccc(Cl)cc2c2cc(Cl)ccc21 (configuration not stated)	FAS TE block 56
COc1ccc(S(=O)(=O)N(C)c2ccc(C(=O)N3CCC(C(N)=O)CC3)cc2)cc1	none
CC(C#N)Sc1ccc(S(=O)(=O)N2CCCC2)cn1 (configuration not stated)	none (no result: Calb FLC)
CCCC(=O)NC(c1cccs1)c1cc(Cl)c2cccnc2c1O (configuration not stated)	Calb FLC 86
CC(=O)N(Cc1ccc(F)cc1)C1=C(NCCc2ccccc2)C(=O)c2ccccc2C1=O	Calb FLC 87
O=C(NCC1CC1)C1(C(F)(F)F)C/C(=C\Cc2ccccc2)CCCO1 (configuration not stated)	none
O=C(NCC1CCCCC1)c1ccccc1[N+](=O)[O-]	none
O=S(=O)(c1cccs1)N1CCN(c2ncccn2)CC1	SUMO Mot1 rescue active
Cc1conc1NC(c1cccs1)c1ccc2cccnc2c1O (configuration not stated)	Calb FLC 87 (no result: FAS TE block, NadD block, ATG4B inhibitor)
COC(=O)[C@]1(Cc2ccccc2)N[C@H](CN(C)C(=O)Nc2ccc(C(F)(F)F)cc2)[C@@H]2C(=O)N(C)C(=O)[C@@H]21	none (no result: Calb FLC)
COc1ccc(-c2cc3cccc(OC)c3oc2=O)cc1	none
Cc1ccc(N(CC(=O)Nc2cccc(Cl)c2C)S(C)(=O)=O)cc1	none
CCCCCCc1c(C)c2ccc(OCC(=O)N[C@@H](Cc3ccccc3)C(=O)O)cc2oc1=O	SUMO Mot1 rescue 522
C#CCOCCOCCOCCNc1nc(N2CCN(C(=O)CCCCCCCCCCNC(=O)[C@H](CCCCN)n3cc(C)nn3)CC2)nc(N2CCN(C(=O)CCCCCCCCCCNC(=O)[C@@H]([C@H](C)CC)n3cc(CCCCCN)nn3)CC2)n1	NadD block 51.3 (no result: Calb FLC, ATG4B inhibitor)
CC(/C=C1\SC(=S)N(NC(=O)c2ccncc2)C1=O)=C\c1ccccc1	none
Cc1cccc(N2CCN(C(=S)NC3CCCCC3)CC2)c1C	SUMO Mot1 rescue active
CCOc1ccc(S(=O)(=O)Nc2nc3ccccc3nc2Nc2ccc(N3CCOCC3)cc2)cc1	none
COc1ccc(C(=O)N2CCN(c3nnnn3-c3ccccc3)CC2)cc1OC	none
CN(CCN1CCOCC1)C(=O)c1cc(COc2ccc(F)c(F)c2)on1	none
Cc1cc(SCc2cccc([N+](=O)[O-])c2)nc(=O)[nH]1	none
O=C(CSc1nnc(CNC(=O)c2c(F)cccc2Cl)o1)NCc1ccccc1	none
CCCc1cc(=O)oc2cc(OCC(=O)NCc3ccccn3)ccc12	none
COc1ccc(-n2cnc(=S)[nH]c2=S)cc1	none (no result: Calb FLC, SUMO Mot1 rescue)
C[C@@]12C(=O)N(c3cccc(Cl)c3)C(=O)N1[C@H](c1ccc(Cl)cc1)[C@@H]1C(=O)N(C3CCCCC3)C(=O)[C@@H]12	FAS TE block 58.6
Oc1ccc(/C=N/Nc2ncnc3c2ncn3Cc2ccccc2)cc1O	NadD block 38.8
Oc1cccc2cnccc12	none
NC1=NC[C@H](Cc2ccccc2)N1CCCCC1CCCCC1	Calb FLC 105
CC(=O)OC1CC2C(C)(C)C(=O)C=CC2(C)C2CCC3(C)C(c4ccoc4)OC(=O)C4OC43C12C (configuration not stated)	none (no result: Calb FLC, ATG4B inhibitor, SUMO Mot1 rescue)
Cc1ccc(CNC(=O)c2ccc(N3CCC4(CC3)CC(c3cccc(Br)c3)=NO4)c([N+](=O)[O-])c2)cc1	none
Cc1ccc2c(c1)N(CC(=O)N1CCCCC1)C(=O)C(C)O2 (configuration not stated)	none
Cc1ccc(C(=O)CCc2ccc(N)cc2)cc1	SUMO Mot1 rescue 318.1
NC(=O)c1cccnc1Oc1ccccc1	SUMO Mot1 rescue 350
CCOc1cccc(-c2c(C(=O)N/N=C(\C)c3ccccn3)nnn2-c2nonc2N)c1	Calb FLC 82
Cc1cn(CC(=O)N[C@H](C)c2cccc3ccccc23)c(=O)[nH]c1=O	none (no result: Calb FLC, SUMO Mot1 rescue)
OCCCNc1nc(-c2ccccc2)c2cc(Br)ccc2n1	SUMO Mot1 rescue 826
O=C(NCCn1cccn1)C1CCC(=O)N(CCc2cccc(F)c2)C1 (configuration not stated)	none
CCCOc1ccc(Oc2nc(-c3ccncc3)nc3ccccc23)cc1	none
O=C(NC1CCCCC1)c1sc(=S)n2c1[nH]c(=O)c1ccccc12	none
Cc1ccc(/C=C2\SC(N3CCN(C(c4ccccc4)c4ccccc4)CC3)=NC2=O)o1	NadD block 59
CCCOc1cccc(-c2cc(C(=O)NNC(=S)NCC)c3ccccc3n2)c1	Calb FLC 84 (no result: SUMO Mot1 rescue)
O=C(CCCCCN1C(=O)c2cccc3cccc(c23)C1=O)N1CCOCC1	Calb FLC 107
COc1cccc(-c2nnc(N(C)C(=O)C3CCOC3)s2)c1 (configuration not stated)	SUMO Mot1 rescue 344
COc1ccc(NC(=O)CN(C)S(=O)(=O)c2ccc3c(c2)CC(C)N3C(C)=O)cc1OC (configuration not stated)	none
NC1=NC[C@H](Cc2ccc(O)cc2)N1CCCCC1CCCCC1	none
O=C(Cn1cnc2c(nnn2Cc2ccc(F)cc2)c1=O)NC1CCCC1	Calb FLC 100
O=C(NCC1CCCN1S(=O)(=O)c1cccs1)C(=O)Nc1ccccc1 (configuration not stated)	none
O=C(Nc1ccc(F)cc1)c1ccc(=O)[nH]n1	none
O=C(Nc1ccon1)c1ccc(N2CCCCC2)c([N+](=O)[O-])c1	none
Nc1ccn(CC(=O)NCCc2ccccn2)c(=O)n1	none (no result: Calb FLC)
Cc1ccc(Cl)c(OCCN2CCc3ccccc3C2)c1	SUMO Mot1 rescue 323
Cc1ccc(S(=O)(=O)N2CCCCC2)cc1NC(=O)c1ccc2ccccc2n1	none
C/C(=N\NC(=O)c1nnn(-c2nonc2N)c1CN1CCc2ccccc21)c1ccccc1O	NadD block 42
Oc1c(Br)cc(Br)cc1/C=N/Nc1ccc(Cl)nn1	Calb FLC 83.1
